Measured values: the supplement of paper PMC10849652
About 7,900 targets were measured; listed, in parts, are those with a hit and a random draw of the rest. About 0.6% of all pairs of compound and target were hits.

How the values were obtained:
Experiment in all cases: log2 fold change, soluble protein after heating vs DMSO (PISA); higher = thermal stabilisation; K562 cells, 10 uM, 30 min; active = over 0.2 and 3.5 SD of the protein, either way, in both replicates (recomputed)
[1] = compound: CC1=C(C=C(C=C1)NC(=O)C2=CC(=CC=C2)C(C)(C)C#N)NC3=CC4=C(C=C3)N=CN(C4=O)C
Procedure, shortened: (§1)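 K562 cells at 2×10^6 cells/mL were exposed to 10 μM compound for 30 min, then aliquots were heated for 3 min across 48°C-58°C, pooled, and extracted in PBS containing 0.5% NP-40 at 4°C. The supernatant after 21,000xg for 90 min was taken as soluble protein and measured by TMTpro 16plex LC-MS/MS with channel sums equalised. Thermal stability is reported relative to control samples, with values from duplicates. Fold changes are given on a log2 scale.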

[2] = compound: CC1=C(C=C(C=C1)NC(=O)C2=CC(=CC=C2)N(C)C)NC(=O)C3=CC=C(C=C3)O
Procedure, shortened: as §1

[3] = compound: CC1=CC=C(C=C1)SC2=C3C=C(SC3=CN=C2)C(=O)N
Procedure, shortened: as §1

[4] = compound: CC1=NC(=CC=C1)C2=C(N=C(N2)C(C)(C)C)C3=CC4=NC=CN=C4C=C3
Procedure, shortened: as §1

Nexturastat A = compound: CCCCN(Cc1ccc(C(=O)NO)cc1)C(=O)Nc1ccccc1 [Nexturastat A]
Procedure, shortened: as §1

vemurafenib = compound: CCCS(=O)(=O)Nc1ccc(F)c(C(=O)c2c[nH]c3ncc(-c4ccc(Cl)cc4)cc23)c1F [vemurafenib]
Procedure, shortened: as §1

[5] = compound: CCCS(=O)(=O)Nc1ccc(F)c(C(=O)c2c[nH]c3ncc(Cl)cc23)c1F
Procedure, shortened: as §1

[6] = compound: CCCc1cc(C)[nH]c(=O)c1CNC(=O)c1cc(-c2ccnc(N3CCN(C)CC3)c2)cc2c1cnn2C(C)C
Procedure, shortened: as §1

givinostat = compound: CCN(CC)Cc1ccc2cc(COC(=O)Nc3ccc(C(=O)NO)cc3)ccc2c1 [givinostat]
Procedure, shortened: as §1

barasertib = compound: CCN(CCCOc1ccc2c(Nc3cc(CC(=O)Nc4cccc(F)c4)[nH]n3)ncnc2c1)CCOP(=O)(O)O [barasertib]
Procedure, shortened: as §1

[7] = compound: CC[C@@H]1C(=O)N(C)c2cnc(Nc3ccc(C(=O)NC4CCN(C)CC4)cc3OC)nc2N1C1CCCC1
Procedure, shortened: as §1

volasertib = compound: CC[C@@H]1C(=O)N(C)c2cnc(Nc3ccc(C(=O)N[C@H]4CC[C@H](N5CCN(CC6CC6)CC5)CC4)cc3OC)nc2N1C(C)C [volasertib]
Procedure, shortened: as §1

[8] = compound: CC[C@H](C)N1C=C(C2=C(C=C(C=C21)C3=CN=C(C=C3)N4CCNCC4)C(=O)NCC5=C(C=C(NC5=O)C)C)C
Procedure, shortened: as §1

epoxomicin = compound: CC[C@H](C)[C@@H](C(=O)N[C@@H]([C@@H](C)O)C(=O)N[C@@H](CC(C)C)C(=O)[C@]1(CO1)C)NC(=O)[C@H]([C@@H](C)CC)N(C)C(=O)C [epoxomicin]
Procedure, shortened: as §1

[9] = compound: CCn1c(C(=O)N(C2CC2)C2CC2)cc2c3c(ncn3C)c(Nc3cc(C)n(C)n3)nc21
Procedure, shortened: as §1

[10] = compound: CCn1cc(-c2ccnc3[nH]c(-c4cccc(CN(C)C)c4)cc23)c(-c2ccc(NC(=O)N(C)C)cc2)n1
Procedure, shortened: as §1

[11] = compound: CN(C)CC(=O)Nc1ccc2[nH]c(=O)c3ccccc3c2c1
Procedure, shortened: as §1

rosiglitazone = compound: CN(CCOC1=CC=C(C=C1)C[C@H]2C(=O)NC(=O)S2)C3=CC=CC=N3 (racemic) [rosiglitazone]
Procedure, shortened: as §1

[12] = compound: CN1C2=C(C3=C1C(=O)N(N=C3)CC4=CC(=CC=C4)N)SC(=C2)S(=O)C
Procedure, shortened: as §1

[13] = compound: CN1CCC(CNc2ccc3ncc(-c4cccc(OC(F)(F)F)c4)n3n2)CC1
Procedure, shortened: as §1

Measured: log2 fold change

SLC27A4 (UniProt Q6P1M0)
inactive: [1] -0.074 | [2] -0.072 | [3] 0.011 | [4] -0.096 | Nexturastat A -0.014 | vemurafenib -0.039 | [5] -0.031 | [6] -0.017 | givinostat 0.021 | barasertib 0.056 | [7] -0.048 | [8] 0.03 | epoxomicin -0.064 | [9] -0.014 | [10] -0.036 | [11] 0.04 | rosiglitazone 0.066 | [12] -0.051 | [13] -0.158
active: volasertib -0.473

STK4 (UniProt Q13043)
Sequence of UniProt Q13043 (Q13043 whole entry, looked up): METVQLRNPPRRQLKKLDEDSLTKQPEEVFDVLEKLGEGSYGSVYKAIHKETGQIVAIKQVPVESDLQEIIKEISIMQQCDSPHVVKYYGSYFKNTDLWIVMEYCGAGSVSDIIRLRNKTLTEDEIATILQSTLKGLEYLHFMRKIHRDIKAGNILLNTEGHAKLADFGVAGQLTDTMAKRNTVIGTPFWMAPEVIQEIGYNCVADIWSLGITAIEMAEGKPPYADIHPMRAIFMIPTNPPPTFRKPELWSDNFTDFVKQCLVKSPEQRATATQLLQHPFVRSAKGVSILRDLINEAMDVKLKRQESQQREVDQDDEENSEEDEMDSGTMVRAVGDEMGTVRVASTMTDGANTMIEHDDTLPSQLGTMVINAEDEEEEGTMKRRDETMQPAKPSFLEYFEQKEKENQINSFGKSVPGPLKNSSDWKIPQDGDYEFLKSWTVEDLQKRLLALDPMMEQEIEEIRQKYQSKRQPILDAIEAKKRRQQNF
inactive: [1] -0.065 | [2] 0.018 | [3] -0.022 | [4] 0.007 | Nexturastat A 0.004 | vemurafenib -0.024 | [5] -0.014 | [6] 0.005 | givinostat -0.006 | barasertib 0.032 | [7] 0.024 | volasertib 0.006 | [8] 0.014 | epoxomicin 0.033 | [9] -0.029 | [10] -0.041 | [11] 0.013 | rosiglitazone 0.03 | [12] 0.004 | [13] -0.061

SRSF9 (UniProt Q13242)
Sequence of UniProt Q13242 (Q13242 whole entry, looked up): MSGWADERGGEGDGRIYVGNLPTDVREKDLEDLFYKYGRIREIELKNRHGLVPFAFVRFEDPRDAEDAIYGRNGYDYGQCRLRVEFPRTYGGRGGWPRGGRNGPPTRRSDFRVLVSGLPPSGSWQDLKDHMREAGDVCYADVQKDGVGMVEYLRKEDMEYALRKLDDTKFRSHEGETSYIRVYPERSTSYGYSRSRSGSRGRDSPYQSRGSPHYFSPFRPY
inactive: [1] -0.044 | [2] 0.015 | [3] -0.083 | [4] -0.082 | Nexturastat A 0.37 | vemurafenib -0.116 | [5] 0.076 | [6] 0.075 | givinostat 0.151 | barasertib -0.082 | [7] 0.189 | volasertib 0.414 | [8] -0.004 | epoxomicin -0.421 | [9] 0.097 | [10] 0.323 | [11] -0.106 | rosiglitazone -0.07 | [12] 0.506 | [13] 0.364

TAOK1 (UniProt Q7L7X3)
Sequence of UniProt Q7L7X3 (Q7L7X3 whole entry, looked up): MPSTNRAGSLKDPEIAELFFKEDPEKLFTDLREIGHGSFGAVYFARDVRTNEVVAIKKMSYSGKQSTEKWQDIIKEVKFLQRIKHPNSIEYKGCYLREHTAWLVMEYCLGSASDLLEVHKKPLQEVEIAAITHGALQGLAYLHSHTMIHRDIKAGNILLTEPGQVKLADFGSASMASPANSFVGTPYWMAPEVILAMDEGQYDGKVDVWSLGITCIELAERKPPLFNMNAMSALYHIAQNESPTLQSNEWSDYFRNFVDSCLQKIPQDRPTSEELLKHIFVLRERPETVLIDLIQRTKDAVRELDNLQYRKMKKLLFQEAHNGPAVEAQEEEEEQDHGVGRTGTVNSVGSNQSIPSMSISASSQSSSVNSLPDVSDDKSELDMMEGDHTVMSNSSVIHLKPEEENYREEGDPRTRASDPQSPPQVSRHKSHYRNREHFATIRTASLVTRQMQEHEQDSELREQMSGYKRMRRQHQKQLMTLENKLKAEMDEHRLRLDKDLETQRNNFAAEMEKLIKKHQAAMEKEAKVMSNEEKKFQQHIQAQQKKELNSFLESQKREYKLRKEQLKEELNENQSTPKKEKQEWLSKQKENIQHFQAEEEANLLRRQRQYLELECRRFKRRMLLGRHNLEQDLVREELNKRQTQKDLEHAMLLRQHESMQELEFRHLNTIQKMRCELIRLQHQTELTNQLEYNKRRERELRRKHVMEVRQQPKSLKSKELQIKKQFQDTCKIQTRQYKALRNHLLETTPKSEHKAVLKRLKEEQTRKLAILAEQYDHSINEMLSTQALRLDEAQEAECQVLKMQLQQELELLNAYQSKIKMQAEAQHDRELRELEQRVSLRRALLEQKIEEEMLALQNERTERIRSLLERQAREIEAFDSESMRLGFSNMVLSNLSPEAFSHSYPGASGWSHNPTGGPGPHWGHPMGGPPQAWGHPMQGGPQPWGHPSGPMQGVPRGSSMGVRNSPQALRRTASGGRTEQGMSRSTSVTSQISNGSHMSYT
inactive: [1] -0.009 | [2] 0.007 | [3] -0.005 | [4] -0.013 | Nexturastat A 0.065 | vemurafenib 0.023 | [5] 0.011 | [6] -0.048 | givinostat 0.001 | barasertib 0.009 | [7] 0.03 | volasertib -0.019 | [8] 0.029 | epoxomicin -0.02 | [9] -0.008 | [10] -0.024 | [11] 0 | rosiglitazone 0.032 | [12] 0.017
active: [13] -0.262

SRSF4 (UniProt Q08170)
inactive: [1] 0.042 | [2] -0.001 | [3] -0.067 | [4] -0.032 | Nexturastat A 0.074 | vemurafenib -0.027 | [5] 0.017 | [6] 0.224 | givinostat 0.052 | barasertib -0.064 | [7] 0.091 | volasertib -0.001 | [8] 0.011 | epoxomicin -0.175 | [9] -0.068 | [10] 0.115 | [11] -0.09 | rosiglitazone -0.09 | [12] 0.205 | [13] 0.087

STARD7 (UniProt Q9NQZ5)
Sequence of UniProt Q9NQZ5 (Q9NQZ5 whole entry, looked up): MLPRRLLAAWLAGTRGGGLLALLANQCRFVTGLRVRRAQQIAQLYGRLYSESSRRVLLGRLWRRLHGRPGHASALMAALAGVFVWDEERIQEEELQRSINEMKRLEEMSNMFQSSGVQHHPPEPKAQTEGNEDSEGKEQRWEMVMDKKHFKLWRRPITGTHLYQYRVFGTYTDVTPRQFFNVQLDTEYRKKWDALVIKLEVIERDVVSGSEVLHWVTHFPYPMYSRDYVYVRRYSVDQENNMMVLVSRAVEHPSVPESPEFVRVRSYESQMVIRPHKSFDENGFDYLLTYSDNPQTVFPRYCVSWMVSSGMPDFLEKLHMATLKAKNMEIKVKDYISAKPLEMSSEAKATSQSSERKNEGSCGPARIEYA
inactive: [1] 0.061 | [2] 0.015 | [3] 0.004 | [4] -0.01 | Nexturastat A -0.053 | vemurafenib 0 | [5] -0.033 | [6] 0.024 | givinostat -0.029 | barasertib -0.008 | [7] -0.07 | volasertib -0.032 | [8] 0.007 | epoxomicin 0.024 | [9] 0.037 | [10] -0.123 | [11] 0.012 | rosiglitazone 0.055 | [12] 0.012 | [13] -0.158

TBC1D5 isoform 2 (UniProt Q92609)
Sequence of UniProt Q92609 (Q92609 whole entry, looked up): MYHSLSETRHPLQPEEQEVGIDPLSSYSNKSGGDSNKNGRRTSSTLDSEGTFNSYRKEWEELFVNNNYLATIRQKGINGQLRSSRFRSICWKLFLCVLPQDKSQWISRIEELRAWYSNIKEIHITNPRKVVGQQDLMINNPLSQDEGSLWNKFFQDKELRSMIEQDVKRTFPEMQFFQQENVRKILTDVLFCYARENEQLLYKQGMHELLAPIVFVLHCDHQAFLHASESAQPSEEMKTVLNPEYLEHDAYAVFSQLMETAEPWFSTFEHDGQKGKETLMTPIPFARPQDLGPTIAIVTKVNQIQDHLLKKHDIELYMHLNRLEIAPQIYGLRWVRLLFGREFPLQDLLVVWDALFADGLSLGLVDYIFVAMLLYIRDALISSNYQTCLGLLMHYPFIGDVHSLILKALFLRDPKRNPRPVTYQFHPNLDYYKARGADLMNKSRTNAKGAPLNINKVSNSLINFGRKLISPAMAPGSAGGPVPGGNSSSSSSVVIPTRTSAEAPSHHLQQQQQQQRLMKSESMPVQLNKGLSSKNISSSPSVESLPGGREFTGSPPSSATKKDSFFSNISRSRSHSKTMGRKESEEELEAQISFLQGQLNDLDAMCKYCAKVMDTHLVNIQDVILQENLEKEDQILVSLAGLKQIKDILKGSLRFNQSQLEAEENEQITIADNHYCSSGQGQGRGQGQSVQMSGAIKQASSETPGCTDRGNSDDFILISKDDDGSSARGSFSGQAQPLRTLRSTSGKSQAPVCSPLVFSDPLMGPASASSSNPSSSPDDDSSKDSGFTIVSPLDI
active: [7] -0.397 | volasertib -0.854 | [13] -0.375
inactive: [1] -0.051 | [2] -0.048 | [3] -0.013 | [4] 0.018 | Nexturastat A 0.01 | vemurafenib 0.048 | [5] 0.112 | [6] -0.033 | givinostat 0.049 | barasertib 0.022 | [8] 0.113 | epoxomicin 0.069 | [9] -0.076 | [10] -0.016 | [11] 0.039 | rosiglitazone 0.022 | [12] 0.021

TFRC (UniProt P02786)
active: [7] -0.589 | volasertib -0.417 | [13] -0.289
inactive: [1] -0.008 | [2] 0.023 | [3] 0.02 | [4] 0.026 | Nexturastat A -0.067 | vemurafenib -0.002 | [5] -0.007 | [6] -0.026 | givinostat 0.004 | barasertib -0.015 | [8] -0.035 | epoxomicin -0.009 | [9] 0.051 | [10] -0.005 | [11] 0.004 | rosiglitazone -0.007 | [12] -0.033

TM9SF2 (UniProt Q99805)
Sequence of UniProt Q99805 (Q99805 whole entry, looked up): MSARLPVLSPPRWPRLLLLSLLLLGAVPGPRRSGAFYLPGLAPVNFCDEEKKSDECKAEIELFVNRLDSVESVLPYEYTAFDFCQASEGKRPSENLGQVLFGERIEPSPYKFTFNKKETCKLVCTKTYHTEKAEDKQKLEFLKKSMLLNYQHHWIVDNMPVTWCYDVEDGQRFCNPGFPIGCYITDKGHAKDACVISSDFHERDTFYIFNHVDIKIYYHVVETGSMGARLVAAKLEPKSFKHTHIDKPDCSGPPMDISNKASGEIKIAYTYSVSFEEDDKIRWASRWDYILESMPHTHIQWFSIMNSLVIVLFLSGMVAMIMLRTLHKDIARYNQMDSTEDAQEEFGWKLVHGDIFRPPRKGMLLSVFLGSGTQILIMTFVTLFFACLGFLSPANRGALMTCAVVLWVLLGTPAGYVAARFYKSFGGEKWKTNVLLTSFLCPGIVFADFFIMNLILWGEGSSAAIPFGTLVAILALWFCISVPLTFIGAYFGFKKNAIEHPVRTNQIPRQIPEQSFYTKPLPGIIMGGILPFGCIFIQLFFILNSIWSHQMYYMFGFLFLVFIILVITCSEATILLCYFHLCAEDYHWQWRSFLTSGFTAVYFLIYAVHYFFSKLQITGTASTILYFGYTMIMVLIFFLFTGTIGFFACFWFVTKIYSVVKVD
active: [7] -0.57 | volasertib -0.621
inactive: [1] 0.056 | [2] -0.009 | [3] -0.005 | [4] -0.001 | Nexturastat A -0.039 | vemurafenib -0.03 | [5] 0.018 | [6] -0.004 | givinostat -0.019 | barasertib 0.035 | [8] -0.008 | epoxomicin -0.034 | [9] 0.033 | [10] -0.017 | [11] 0.018 | rosiglitazone -0.052 | [12] -0.01 | [13] -0.182

SYMPK (UniProt Q92797)
Sequence of UniProt Q92797 (Q92797 whole entry, looked up): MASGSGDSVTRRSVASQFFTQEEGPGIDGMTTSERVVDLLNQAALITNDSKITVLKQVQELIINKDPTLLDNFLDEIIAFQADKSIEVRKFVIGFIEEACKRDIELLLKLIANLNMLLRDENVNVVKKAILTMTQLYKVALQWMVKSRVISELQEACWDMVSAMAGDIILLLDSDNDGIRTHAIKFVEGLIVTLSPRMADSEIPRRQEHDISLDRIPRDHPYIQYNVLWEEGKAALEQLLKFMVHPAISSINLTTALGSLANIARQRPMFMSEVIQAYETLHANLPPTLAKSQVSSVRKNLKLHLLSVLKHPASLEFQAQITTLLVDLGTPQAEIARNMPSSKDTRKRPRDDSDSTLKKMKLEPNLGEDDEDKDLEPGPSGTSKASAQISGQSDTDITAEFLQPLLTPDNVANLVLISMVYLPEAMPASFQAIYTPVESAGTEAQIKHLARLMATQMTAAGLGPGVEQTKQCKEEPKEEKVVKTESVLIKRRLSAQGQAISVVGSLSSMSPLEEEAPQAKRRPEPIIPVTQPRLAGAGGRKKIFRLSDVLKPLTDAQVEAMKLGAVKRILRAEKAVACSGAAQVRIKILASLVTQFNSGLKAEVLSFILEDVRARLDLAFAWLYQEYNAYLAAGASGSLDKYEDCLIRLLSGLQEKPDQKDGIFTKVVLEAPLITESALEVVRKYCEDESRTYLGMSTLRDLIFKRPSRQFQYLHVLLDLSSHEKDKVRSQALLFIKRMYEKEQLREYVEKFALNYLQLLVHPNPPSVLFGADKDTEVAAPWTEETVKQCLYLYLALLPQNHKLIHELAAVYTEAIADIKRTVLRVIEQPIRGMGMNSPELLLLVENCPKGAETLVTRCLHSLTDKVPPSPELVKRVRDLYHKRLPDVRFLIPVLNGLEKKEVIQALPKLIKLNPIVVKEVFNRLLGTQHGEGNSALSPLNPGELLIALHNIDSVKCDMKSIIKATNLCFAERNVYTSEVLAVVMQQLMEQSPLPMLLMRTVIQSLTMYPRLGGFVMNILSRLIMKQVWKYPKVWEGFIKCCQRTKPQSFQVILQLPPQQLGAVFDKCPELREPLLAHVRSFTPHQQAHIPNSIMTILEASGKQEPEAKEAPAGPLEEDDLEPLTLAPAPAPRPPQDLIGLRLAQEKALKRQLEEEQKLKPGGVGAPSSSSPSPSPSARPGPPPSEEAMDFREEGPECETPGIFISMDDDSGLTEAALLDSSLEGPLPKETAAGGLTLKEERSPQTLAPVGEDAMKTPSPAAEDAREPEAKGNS
inactive: [1] 0.042 | [2] -0.004 | [3] 0.05 | [4] 0.005 | Nexturastat A -0.103 | vemurafenib 0.119 | [5] 0.212 | [6] 0.051 | givinostat 0.145 | barasertib 0.042 | [7] -0.341 | [8] -0.289 | epoxomicin 0.073 | [9] -0.036 | [10] -0.026 | [11] 0.123 | rosiglitazone 0.13 | [12] 0.076 | [13] -0.141
active: volasertib -0.5

SLC38A9 (UniProt Q8NBW4)
inactive: [1] 0.075 | [2] 0.007 | [3] -0.05 | [4] 0.023 | Nexturastat A 0.088 | vemurafenib -0.036 | [5] -0.012 | [6] -0.105 | givinostat 0.021 | barasertib -0.006 | [7] -0.013 | volasertib -0.003 | [8] -0.022 | epoxomicin -0.02 | [9] 0.007 | [10] 0.055 | [11] -0.039 | rosiglitazone 0.003 | [12] 0.029 | [13] -0.197

TFR2 (UniProt Q9UP52)
inactive: [1] 0.012 | [2] -0.018 | [3] -0.012 | [4] -0.036 | Nexturastat A -0.031 | vemurafenib -0.018 | [5] -0.003 | [6] -0.029 | givinostat -0.083 | barasertib 0.01 | [8] -0.045 | epoxomicin 0.01 | [9] 0.037 | [10] 0.038 | [11] -0.035 | rosiglitazone -0.007 | [12] -0.003 | [13] -0.22
active: [7] -0.483 | volasertib -0.382

SMAD2 (UniProt Q15796)
inactive: [1] 0.036 | [2] -0.034 | [3] 0.01 | [4] 0.052 | Nexturastat A -0.382 | vemurafenib -0.016 | [5] 0.04 | [6] -0.027 | givinostat 0.047 | barasertib 0.047 | [7] -0.067 | [8] 0.065 | epoxomicin 0.11 | [9] -0.032 | [10] -0.014 | [11] 0.014 | rosiglitazone 0.078 | [12] -0.158 | [13] -0.018
active: volasertib -0.347

SSR4 (UniProt P51571)
inactive: [1] -0.004 | [2] 0.012 | [3] 0.064 | [4] 0.039 | Nexturastat A -0.046 | vemurafenib -0.014 | [5] 0.081 | [6] -0.035 | givinostat 0.03 | barasertib -0.052 | [7] 0.004 | volasertib -0.01 | [8] -0.004 | epoxomicin 0.029 | [9] 0.06 | [10] 0.002 | [11] -0.022 | rosiglitazone 0.015 | [12] -0.028 | [13] 0.045

SP3 (UniProt Q02447)
inactive: [1] -0.008 | [2] -0.126 | [3] -0.041 | [4] -0.058 | Nexturastat A -0.003 | vemurafenib -0.038 | [5] 0.012 | [6] -0.052 | givinostat -0.219 | barasertib 0.011 | [7] 0.03 | volasertib 0.104 | [8] -0.019 | epoxomicin -0.194 | [9] 0.025 | [10] 0.068 | [11] -0.074 | rosiglitazone -0.062 | [12] 0.058 | [13] 0.028

SNRPB2 (UniProt P08579)
Sequence of UniProt P08579 (P08579 whole entry, looked up): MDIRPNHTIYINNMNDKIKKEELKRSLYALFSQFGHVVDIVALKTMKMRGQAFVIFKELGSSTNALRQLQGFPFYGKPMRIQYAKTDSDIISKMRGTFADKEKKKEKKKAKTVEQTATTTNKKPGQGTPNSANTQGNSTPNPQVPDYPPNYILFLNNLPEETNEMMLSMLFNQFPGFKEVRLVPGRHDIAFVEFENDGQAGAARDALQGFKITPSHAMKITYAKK
inactive: [1] -0.016 | [2] 0.007 | [3] -0.026 | [4] -0.014 | Nexturastat A -0.015 | vemurafenib -0.036 | [5] -0.042 | [6] -0.048 | givinostat -0.051 | barasertib -0.056 | [7] 0.176 | volasertib 0.174 | [8] -0.069 | epoxomicin -0.05 | [9] 0.025 | [10] 0.069 | [11] -0.063 | rosiglitazone -0.047 | [12] -0.008 | [13] 0.098
